Source: the supplement of paper PMC10849652
About 8,800 targets were measured; listed, in parts, are those with a hit and a random draw of the rest. About 0.5% of all pairs of compound and target were hits.

Columns and labels:
Experiment in all cases: log2 fold change, soluble protein after heating vs DMSO (PISA); higher = thermal stabilisation; K562 lysate, 10 uM; active = over 0.2 and 3.5 SD of the protein, either way, in both replicates (recomputed)
[1] = compound: C#Cc1cccc(Nc2ncnc3cc(OCCOC)c(OCCOC)cc23)c1 [erlotinib]
Method in brief: (§1)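 To prepare the extract, K562 pellets were dounce-homogenised in PBS pH 7.4 with 1 mM MgCl2, giving crude material at 1 mg/mL protein. This was treated with 10 μM compound for 30 min, then heated in aliquots for 3 min over 48°C-58°C before pooling and addition of NP-40 to 0.5% at 4°C. Centrifugation at 21,000xg for 90 min left soluble protein in the supernatant, which TMTpro 16plex LC-MS/MS quantified with equalised channel sums. Results are log-two fold changes in thermal stability compared with solvent controls, from duplicates.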

[2] = compound: C/C(=N\NC(=O)C1=CC(=CC=C1)S(=O)(=O)N2CCOCC2)/C3=C(C=CC(=C3)Cl)O
Method in brief: as §1

[3] = compound: C1=CC(=CC=C1C2=NC3=C(N2)C=C(C=C3)C(=O)N)OC4=CC=C(C=C4)Cl
Method in brief: as §1

[4] = compound: C1=CC2=C(C=CC(=C2)/C=C\3/C(=O)NC(=NCC4=CC=CS4)S3)N=C1
Method in brief: as §1

[5] = compound: C1=CC2=NC=CN=C2C=C1/C=C/3\C(=O)NC(=O)S3
Method in brief: as §1

[6] = compound: C1=CC=C(C=C1)C2=NC(=C(N2)C3=CC=NC=C3)C4=CC(=C(C=C4)Cl)O
Method in brief: as §1

[7] = compound: C1=CC=C2C(=C1)C3=NNC4=CC=CC(=C43)C2=O
Method in brief: as §1

[8] = compound: C1CCN(C1)C(=O)NC2=CC=CC(=C2)NC3=NC=C(C(=N3)NCCC4=CN=CN4)Br
Method in brief: as §1

[9] = compound: C1CN(CCC1(CC2=CC=C(C=C2)Cl)N)C3=NC=NC4=C3C=CN4
Method in brief: as §1

[10] = compound: C1COCCN1CCN2C3=CC=CC=C3N=C2NC(=O)C4=CC(=CC=C4)[N+](=O)[O-] [IRAK-1-4 Inhibitor I]
Method in brief: as §1

[11] = compound: C=CC(=O)N1CCC[C@@H](n2nc(-c3ccc(Oc4ccccc4)cc3)c3c(N)ncnc32)C1 [ibrutinib]
Method in brief: as §1

[12] = compound: CC(=O)c1cnc2ccc(-c3cc(Cl)c(O)c(Cl)c3)nc2c1N[C@H]1CC[C@H](CN(C)C)CC1
Method in brief: as §1

[13] = compound: CC(C)(C)Cn1c(N)nc2ccc(-c3[nH]c(C(C)(C)C)nc3-c3ccc(F)cc3)nc21 [ralimetinib]
Method in brief: as §1

[14] = compound: CC(C)(O)CC(=O)NCCn1ccc2ncnc(Nc3ccc(Oc4cccc(C(F)(F)F)c4)c(Cl)c3)c21
Method in brief: as §1

[15] = compound: CC(C)C1=C2N=C(C=C(N2N=C1)NCC3=CC=CC=C3)NCCCCCCN
Method in brief: as §1

[16] = compound: CC1=C(C(CC(=O)N1)C2=CC=C(C=C2)C(F)(F)F)C(=O)NC3=C(C=C4C(=C3)C=NN4)F
Method in brief: as §1

[17] = compound: CC1=C(C2=C(C=C1)C(=O)C3=CC=CC=C3N2CCCN)C
Method in brief: as §1

[18] = compound: CC1=C(C=C(C=C1)NC(=O)C2=CC(=CC=C2)C(C)(C)C#N)NC3=CC4=C(C=C3)N=CN(C4=O)C
Method in brief: as §1

[19] = compound: CC1=C(C=C(C=C1)NC(=O)C2=CC(=CC=C2)N(C)C)NC(=O)C3=CC=C(C=C3)O
Method in brief: as §1

[20] = compound: CC1=CC=C(C=C1)SC2=C3C=C(SC3=CN=C2)C(=O)N
Method in brief: as §1

Measured: log2 fold change

HSD17B12 (UniProt Q53GQ0)
Chain of UniProt Q53GQ0 (Q53GQ0 whole entry, looked up): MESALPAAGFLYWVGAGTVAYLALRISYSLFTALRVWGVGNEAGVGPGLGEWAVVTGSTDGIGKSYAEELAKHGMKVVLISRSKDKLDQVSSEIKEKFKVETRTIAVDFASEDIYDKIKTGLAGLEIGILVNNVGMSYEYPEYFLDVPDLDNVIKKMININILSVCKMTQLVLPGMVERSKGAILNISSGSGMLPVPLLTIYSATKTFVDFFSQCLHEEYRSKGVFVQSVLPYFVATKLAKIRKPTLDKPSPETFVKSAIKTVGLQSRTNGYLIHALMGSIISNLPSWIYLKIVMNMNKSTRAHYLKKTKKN
inactive: [1] -0.018 | [2] -0.026 | [3] -0.03 | [4] -0.018 | [5] 0.036 | [6] 0.006 | [7] -0.006 | [8] -0.022 | [9] 0.047 | [10] 0.03 | [11] -0.016 | [12] 0.004 | [13] -0.026 | [14] 0.048 | [15] 0.069 | [16] 0 | [17] 0.024 | [18] -0.036 | [19] 0.049 | [20] 0.003

IRAK4 (UniProt Q9NWZ3)
Chain of UniProt Q9NWZ3 (Q9NWZ3 whole entry, looked up): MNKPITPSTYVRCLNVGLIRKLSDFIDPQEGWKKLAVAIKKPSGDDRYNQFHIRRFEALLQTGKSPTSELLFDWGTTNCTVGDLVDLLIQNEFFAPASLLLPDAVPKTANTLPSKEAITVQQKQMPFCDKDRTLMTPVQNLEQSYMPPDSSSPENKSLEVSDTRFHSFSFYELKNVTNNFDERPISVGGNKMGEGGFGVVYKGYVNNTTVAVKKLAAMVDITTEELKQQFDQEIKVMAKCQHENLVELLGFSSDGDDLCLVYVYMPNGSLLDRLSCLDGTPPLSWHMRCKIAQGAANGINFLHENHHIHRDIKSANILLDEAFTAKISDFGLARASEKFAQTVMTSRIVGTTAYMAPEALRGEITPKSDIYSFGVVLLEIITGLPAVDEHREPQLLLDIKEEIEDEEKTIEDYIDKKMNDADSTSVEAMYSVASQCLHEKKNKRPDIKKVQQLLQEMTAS
active: [8] 0.3
inactive: [1] -0.03 | [2] -0.071 | [3] -0.037 | [4] -0.019 | [5] 0.037 | [6] 0.015 | [7] 0.223 | [9] -0.037 | [10] 0.006 | [11] 0 | [12] 0.195 | [13] 0 | [14] -0.018 | [15] -0.01 | [16] -0.018 | [17] -0.011 | [18] -0.018 | [19] 0.008 | [20] -0.041

GRB10 (UniProt Q13322)
Chain of UniProt Q13322 (Q13322 whole entry, looked up): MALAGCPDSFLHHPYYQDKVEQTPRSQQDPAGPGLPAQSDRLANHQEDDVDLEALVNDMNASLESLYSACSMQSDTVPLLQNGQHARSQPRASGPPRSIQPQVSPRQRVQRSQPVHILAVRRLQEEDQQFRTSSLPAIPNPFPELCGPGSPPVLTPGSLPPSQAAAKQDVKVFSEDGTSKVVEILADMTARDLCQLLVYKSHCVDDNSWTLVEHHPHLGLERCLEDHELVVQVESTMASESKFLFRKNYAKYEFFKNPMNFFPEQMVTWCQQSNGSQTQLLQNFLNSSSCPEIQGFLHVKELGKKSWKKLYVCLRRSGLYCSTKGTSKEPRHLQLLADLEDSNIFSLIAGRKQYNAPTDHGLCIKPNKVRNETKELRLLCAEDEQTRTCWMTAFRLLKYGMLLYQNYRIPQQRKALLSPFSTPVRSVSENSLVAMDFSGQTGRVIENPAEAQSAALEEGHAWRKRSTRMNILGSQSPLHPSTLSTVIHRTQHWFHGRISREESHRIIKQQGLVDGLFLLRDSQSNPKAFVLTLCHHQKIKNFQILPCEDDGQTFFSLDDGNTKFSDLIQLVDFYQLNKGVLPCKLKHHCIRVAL
inactive: [1] 0.027 | [2] -0.004 | [3] -0.06 | [4] 0.013 | [5] -0.03 | [6] 0.016 | [7] 0.019 | [8] 0.073 | [9] 0.054 | [10] -0.039 | [11] 0.015 | [12] -0.039 | [13] -0.006 | [14] -0.032 | [15] 0.014 | [16] 0.04 | [17] -0.015 | [18] -0.032 | [19] -0.006 | [20] 0.066

GLUL (UniProt P15104)
Chain of UniProt P15104 (P15104 whole entry, looked up): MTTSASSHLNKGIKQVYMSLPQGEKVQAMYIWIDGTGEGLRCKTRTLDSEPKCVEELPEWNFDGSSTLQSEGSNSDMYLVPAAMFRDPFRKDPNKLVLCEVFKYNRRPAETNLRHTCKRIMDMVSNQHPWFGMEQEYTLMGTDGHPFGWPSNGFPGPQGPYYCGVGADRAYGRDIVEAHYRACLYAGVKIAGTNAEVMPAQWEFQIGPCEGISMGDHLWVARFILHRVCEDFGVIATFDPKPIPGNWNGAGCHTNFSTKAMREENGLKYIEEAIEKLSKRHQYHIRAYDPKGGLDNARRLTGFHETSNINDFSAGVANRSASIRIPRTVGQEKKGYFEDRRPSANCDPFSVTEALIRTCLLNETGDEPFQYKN
inactive: [1] -0.003 | [2] 0.032 | [3] -0.002 | [4] 0.029 | [5] -0.03 | [6] 0.005 | [7] 0.007 | [8] 0.013 | [9] 0.017 | [10] -0.017 | [11] 0.031 | [12] 0.004 | [13] 0.006 | [14] -0.002 | [15] -0.008 | [16] 0.026 | [17] 0.023 | [18] -0.117 | [19] -0.011 | [20] 0.031

INTS1 (UniProt Q8N201)
inactive: [1] 0.016 | [2] 0.063 | [3] 0.013 | [4] -0.071 | [5] -0.017 | [6] 0.027 | [7] -0.097 | [8] -0.01 | [9] 0.025 | [10] 0.016 | [11] -0.103 | [12] 0.177 | [13] 0.053 | [14] -0.007 | [15] -0.052 | [16] -0.052 | [17] 0.038 | [18] -0.032 | [19] 0.035 | [20] 0.026

ILRUN (UniProt Q9H6K1)
inactive: [1] -0.004 | [2] 0.056 | [3] 0.004 | [4] -0.018 | [5] 0.016 | [6] 0.018 | [7] 0.011 | [8] 0.006 | [9] 0.033 | [10] 0.02 | [11] -0.002 | [12] -0.011 | [13] 0.001 | [14] -0.019 | [15] 0.007 | [16] 0.035 | [17] -0.03 | [18] 0.009 | [19] 0.018 | [20] 0.02

KDM6A (UniProt O15550)
inactive: [1] -0.022 | [2] -0.039 | [3] 0.061 | [4] 0 | [5] 0.006 | [6] 0.023 | [7] -0.064 | [8] 0.004 | [9] 0.045 | [10] 0.017 | [11] -0.007 | [12] 0.012 | [13] 0.003 | [14] -0.028 | [15] 0.025 | [16] -0.007 | [17] -0.065 | [18] 0.009 | [19] -0.004 | [20] 0.022

HNRNPUL1 (UniProt Q9BUJ2)
inactive: [1] -0.039 | [2] 0.011 | [3] 0.002 | [4] -0.016 | [5] -0.023 | [6] -0.045 | [7] 0.03 | [8] 0.01 | [9] -0.02 | [10] -0.032 | [11] 0.028 | [12] -0.13 | [13] 0.017 | [14] -0.014 | [15] -0.019 | [16] 0 | [17] -0.012 | [19] 0 | [20] 0.007
active: [18] -0.275

GTF3C3 (UniProt Q9Y5Q9)
Chain of UniProt Q9Y5Q9 (Q9Y5Q9 whole entry, looked up): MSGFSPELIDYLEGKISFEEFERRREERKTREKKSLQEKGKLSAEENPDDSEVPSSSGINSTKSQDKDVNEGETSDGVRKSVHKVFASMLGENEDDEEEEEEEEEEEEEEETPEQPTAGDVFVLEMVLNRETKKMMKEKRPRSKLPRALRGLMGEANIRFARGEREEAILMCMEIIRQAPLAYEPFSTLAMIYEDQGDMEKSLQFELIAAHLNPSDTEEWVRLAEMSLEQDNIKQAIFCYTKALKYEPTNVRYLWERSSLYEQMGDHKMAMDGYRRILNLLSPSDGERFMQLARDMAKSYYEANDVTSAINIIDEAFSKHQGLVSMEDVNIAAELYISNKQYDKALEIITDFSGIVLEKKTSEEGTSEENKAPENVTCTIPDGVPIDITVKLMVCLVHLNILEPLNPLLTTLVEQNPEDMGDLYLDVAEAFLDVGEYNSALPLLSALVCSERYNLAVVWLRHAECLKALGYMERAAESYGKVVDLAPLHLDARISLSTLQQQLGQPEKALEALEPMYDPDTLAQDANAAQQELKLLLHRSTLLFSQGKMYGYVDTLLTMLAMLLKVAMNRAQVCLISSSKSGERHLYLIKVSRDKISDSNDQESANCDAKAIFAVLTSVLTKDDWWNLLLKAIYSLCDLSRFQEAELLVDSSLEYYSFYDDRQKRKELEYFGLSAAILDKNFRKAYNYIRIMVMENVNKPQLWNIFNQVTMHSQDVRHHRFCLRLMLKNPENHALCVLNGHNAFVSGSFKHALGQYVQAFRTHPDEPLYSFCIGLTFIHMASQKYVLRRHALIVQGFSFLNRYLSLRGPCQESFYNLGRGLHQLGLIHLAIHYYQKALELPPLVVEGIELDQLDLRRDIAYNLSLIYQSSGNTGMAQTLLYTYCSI
inactive: [1] 0.016 | [2] 0.013 | [3] -0.013 | [4] 0.025 | [5] 0 | [6] -0.005 | [7] -0.065 | [8] 0 | [9] 0.031 | [10] -0.001 | [11] 0.033 | [12] -0.001 | [13] 0.027 | [14] -0.005 | [15] 0.02 | [16] -0.003 | [17] -0.112 | [18] 0.014 | [19] 0.047 | [20] -0.007

GPR108 (UniProt Q9NPR9)
Chain of UniProt Q9NPR9 (Q9NPR9 whole entry, looked up): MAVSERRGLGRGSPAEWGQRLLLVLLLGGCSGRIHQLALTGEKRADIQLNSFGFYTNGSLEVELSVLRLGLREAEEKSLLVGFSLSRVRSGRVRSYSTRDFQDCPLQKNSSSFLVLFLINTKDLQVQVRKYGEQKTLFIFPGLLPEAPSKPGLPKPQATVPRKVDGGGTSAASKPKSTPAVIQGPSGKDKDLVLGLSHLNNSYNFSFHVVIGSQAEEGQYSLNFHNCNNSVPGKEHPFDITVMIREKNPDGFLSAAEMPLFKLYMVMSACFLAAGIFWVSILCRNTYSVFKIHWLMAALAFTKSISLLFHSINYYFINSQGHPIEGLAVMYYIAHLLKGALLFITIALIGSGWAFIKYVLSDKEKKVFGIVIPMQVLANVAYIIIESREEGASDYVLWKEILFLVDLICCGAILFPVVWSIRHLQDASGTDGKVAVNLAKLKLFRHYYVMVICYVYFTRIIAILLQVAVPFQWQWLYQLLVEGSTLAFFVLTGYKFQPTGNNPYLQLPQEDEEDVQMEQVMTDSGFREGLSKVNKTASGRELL
inactive: [1] 0.035 | [2] 0.022 | [3] 0 | [4] 0.066 | [5] 0.015 | [6] 0.056 | [7] -0.028 | [8] -0.015 | [9] 0.03 | [10] -0.026 | [11] -0.017 | [12] -0.063 | [13] 0.001 | [14] -0.024 | [15] -0.08 | [16] 0.039 | [17] 0.049 | [18] 0.027 | [19] -0.062 | [20] -0.004

HSP90AA4P (UniProt Q58FG1)
inactive: [1] -0.064 | [2] 0.994 | [3] 0.097 | [4] 0.018 | [5] -0.129 | [6] 0.023 | [7] -0.003 | [8] -0.032 | [9] -0.09 | [10] 0.081 | [11] 0.026 | [12] -0.123 | [13] -0.011 | [14] -0.055 | [15] 0.021 | [16] -0.071 | [17] -0.045 | [18] 0.073 | [19] 0.097 | [20] -0.051

HELQ (UniProt Q8TDG4)
Chain of UniProt Q8TDG4 (Q8TDG4 whole entry, looked up): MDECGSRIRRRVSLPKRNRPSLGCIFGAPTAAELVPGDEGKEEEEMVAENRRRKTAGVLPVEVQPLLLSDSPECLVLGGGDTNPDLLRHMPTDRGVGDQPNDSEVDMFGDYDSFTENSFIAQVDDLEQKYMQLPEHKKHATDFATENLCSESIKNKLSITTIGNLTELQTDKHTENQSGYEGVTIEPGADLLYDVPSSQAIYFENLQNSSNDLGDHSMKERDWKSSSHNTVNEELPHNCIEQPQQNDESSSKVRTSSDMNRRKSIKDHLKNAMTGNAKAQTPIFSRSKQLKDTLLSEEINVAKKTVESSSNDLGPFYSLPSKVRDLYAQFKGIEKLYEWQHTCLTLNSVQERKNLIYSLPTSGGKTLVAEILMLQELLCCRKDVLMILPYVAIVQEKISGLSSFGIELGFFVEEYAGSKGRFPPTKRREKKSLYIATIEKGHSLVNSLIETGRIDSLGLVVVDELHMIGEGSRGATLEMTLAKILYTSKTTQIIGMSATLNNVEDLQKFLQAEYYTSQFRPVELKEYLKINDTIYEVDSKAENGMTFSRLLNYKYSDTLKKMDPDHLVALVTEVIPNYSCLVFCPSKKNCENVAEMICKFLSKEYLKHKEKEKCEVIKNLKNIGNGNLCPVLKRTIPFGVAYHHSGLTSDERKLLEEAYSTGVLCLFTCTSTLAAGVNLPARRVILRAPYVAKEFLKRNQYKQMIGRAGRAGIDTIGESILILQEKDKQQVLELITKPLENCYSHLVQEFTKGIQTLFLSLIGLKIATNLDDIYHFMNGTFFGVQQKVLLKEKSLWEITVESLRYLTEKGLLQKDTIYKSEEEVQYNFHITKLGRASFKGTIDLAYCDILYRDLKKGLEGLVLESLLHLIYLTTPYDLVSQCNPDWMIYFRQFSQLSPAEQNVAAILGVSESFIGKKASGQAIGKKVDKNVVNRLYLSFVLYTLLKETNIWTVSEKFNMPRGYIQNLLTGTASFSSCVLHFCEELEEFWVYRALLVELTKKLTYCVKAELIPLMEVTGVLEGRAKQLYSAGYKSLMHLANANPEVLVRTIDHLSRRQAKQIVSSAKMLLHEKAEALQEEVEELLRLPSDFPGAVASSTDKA
inactive: [1] -0.029 | [2] -0.023 | [3] 0.044 | [4] 0.07 | [5] 0.019 | [6] 0.004 | [7] 0.077 | [8] 0.056 | [9] 0.064 | [10] -0.033 | [11] 0.054 | [12] 0.072 | [13] -0.007 | [14] -0.017 | [15] -0.012 | [16] 0.203 | [17] 0.003 | [18] -0.036 | [19] 0.046 | [20] -0.002

GMPS (UniProt P49915)
Chain of UniProt P49915 (P49915 whole entry, looked up): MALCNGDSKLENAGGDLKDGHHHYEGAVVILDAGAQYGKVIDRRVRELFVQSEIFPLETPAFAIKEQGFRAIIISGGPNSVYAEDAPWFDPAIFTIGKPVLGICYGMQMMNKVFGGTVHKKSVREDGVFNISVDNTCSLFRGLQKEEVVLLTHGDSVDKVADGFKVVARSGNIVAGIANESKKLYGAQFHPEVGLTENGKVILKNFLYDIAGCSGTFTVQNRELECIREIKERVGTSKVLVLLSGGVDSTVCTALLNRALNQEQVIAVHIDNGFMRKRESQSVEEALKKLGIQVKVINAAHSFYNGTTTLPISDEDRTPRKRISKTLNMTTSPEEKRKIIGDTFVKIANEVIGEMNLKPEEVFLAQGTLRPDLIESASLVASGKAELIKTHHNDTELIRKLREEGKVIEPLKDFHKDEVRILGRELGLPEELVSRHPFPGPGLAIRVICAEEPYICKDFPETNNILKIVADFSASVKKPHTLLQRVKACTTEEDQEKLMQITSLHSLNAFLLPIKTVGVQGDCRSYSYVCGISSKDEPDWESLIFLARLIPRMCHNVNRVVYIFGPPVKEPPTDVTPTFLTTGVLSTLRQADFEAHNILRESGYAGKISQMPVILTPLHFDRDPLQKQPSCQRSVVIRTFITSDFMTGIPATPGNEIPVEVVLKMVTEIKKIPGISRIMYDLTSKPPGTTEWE
inactive: [1] 0.014 | [2] -0.025 | [3] 0.004 | [4] 0.029 | [5] -0.013 | [6] -0.007 | [7] -0.009 | [8] -0.003 | [9] 0.017 | [10] -0.004 | [11] -0.034 | [12] 0.003 | [13] 0.009 | [14] 0.013 | [15] 0.006 | [16] -0.032 | [17] 0.025 | [18] -0.024 | [19] 0.015 | [20] 0.02

HEATR3 (UniProt Q7Z4Q2)
inactive: [1] 0.002 | [2] 0.029 | [3] -0.064 | [4] -0.015 | [5] 0.02 | [6] -0.022 | [7] -0.052 | [8] -0.002 | [9] 0.006 | [10] -0.001 | [11] 0.026 | [12] -0.008 | [13] 0.037 | [14] -0.048 | [15] -0.01 | [16] -0.001 | [17] -0.015 | [18] 0.004 | [19] -0.027 | [20] 0.023

IRAK1 (UniProt P51617)
inactive: [1] 0.038 | [2] -0.054 | [3] -0.108 | [4] -0.015 | [5] 0.028 | [6] 0.039 | [7] 0.117 | [8] 0.023 | [9] -0.096 | [10] 0.023 | [11] 0.032 | [12] 0.195 | [13] -0.024 | [14] -0.031 | [15] -0.018 | [16] -0.013 | [17] -0.028 | [18] -0.086 | [19] 0.062 | [20] 0

GOLPH3L (UniProt Q9H4A5)
inactive: [1] 0.028 | [2] -0.003 | [3] 0.012 | [4] 0.07 | [5] -0.03 | [6] 0.092 | [7] -0.085 | [8] 0.005 | [9] 0.03 | [10] 0.023 | [11] 0.058 | [12] 0.005 | [13] -0.058 | [14] 0.071 | [15] 0.009 | [16] -0.042 | [17] -0.01 | [18] 0.114 | [19] -0.029 | [20] 0.006
